Test results taken from the supplement of paper PMC12494721.
Structures can show the parent of a compound that is named as a salt.

Key:
Conditions in all cases: incubation time: 27 h, anaerobic, 37 °C;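 for the amine columns active = adjusted P below 0.05 in both replicates with a change the same way and a mean fold change under 0.8 or over 1.25; inactive = the rest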
[1] = system: Clostridium sporogenes DSM 1664; assay: growth (OD595) fold change vs plate DMSO controls (fold change (ratio)); higher = more growth
Outline: (§1)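 The 96-well mGAM cultures had been kept anaerobic for 27 h at 37 °C before being shaken and read at 595 nm. Blank subtraction, compound background correction with 20 µM compound solutions in water, and a calibration factor of 5 turned the readings into OD. Growth is given as the fold change versus the median of plate DMSO controls. Fold changes above 1.5 were set to NA, and the values are means of 2 biological replicates.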

Escherichia coli IAI1 [2] = assay: as above
Outline: as §1

[3] = system: Klebsiella aerogenes DSM 30053; assay: as above
Outline: as §1

[4] = system: Ruminococcus gnavus DSM 108212; assay: as above
Outline: as §1

[5] = system: Klebsiella aerogenes DSM 30053; assay: fold change of Histamine concentration vs plate DMSO controls (fold change (ratio)); higher = more amine produced, active = hit call of the paper (significant change in both replicates, either direction)
Outline: (§2)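 Each value is the fold change relative to DMSO-only wells on the same plate. Four gut bacterial strains were grown anaerobically in mGAM at 37 °C for 27 h in 80 µL wells, starting at OD 0.1 before a 1:1 dilution, with compounds at 20 µM final (sweeteners 50 µM). Whole cultures were extracted with cold acetonitrile/methanol containing 0.1% formic acid, centrifuged, and amines were quantified by LC–triple-quadrupole MS (dynamic MRM) against external calibration curves with within-batch drift correction. Values are means of 2 biological replicates.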

[6] = system: Clostridium sporogenes DSM 1664; assay: fold change of Tryptamine concentration vs plate DMSO controls (fold change (ratio)); higher = more amine produced, active = hit call of the paper (significant change in both replicates, either direction)
Outline: as §2

[7] = system: Ruminococcus gnavus DSM 108212; assay: as above
Outline: as §2

Escherichia coli IAI1 [8] = assay: fold change of Putrescine concentration vs plate DMSO controls (fold change (ratio)); higher = more amine produced, active = hit call of the paper (significant change in both replicates, either direction)
Outline: as §2

[9] = system: Klebsiella aerogenes DSM 30053; assay: as above
Outline: as §2

Escherichia coli IAI1 [10] = assay: fold change of Cadaverine concentration vs plate DMSO controls (fold change (ratio)); higher = more amine produced, active = hit call of the paper (significant change in both replicates, either direction)
Outline: as §2

[11] = system: Klebsiella aerogenes DSM 30053; assay: as above
Outline: as §2

[12] = system: Ruminococcus gnavus DSM 108212; assay: fold change of 2-Phenylethylamine concentration vs plate DMSO controls (fold change (ratio)); higher = more amine produced, active = hit call of the paper (significant change in both replicates, either direction)
Outline: as §2

| Structure (SMILES) | growth [1] | growth (Escherichia coli IAI1 [2]) | growth [3] | growth [4] | fold change of Histamine concentration [5] | fold change of Tryptamine concentration [6] | fold change of Tryptamine concentration [7] | fold change of Putrescine concentration (Escherichia coli IAI1 [8]) | fold change of Putrescine concentration [9] | fold change of Cadaverine concentration (Escherichia coli IAI1 [10]) | fold change of Cadaverine concentration [11] | fold change of 2-Phenylethylamine concentration [12] |
| --- | --- | --- | --- | --- | --- | --- | --- | --- | --- | --- | --- | --- |
| OC[C@H]1O[C@@H](O[C@H]2[C@H](O)[C@@H](O)[C@H](O)O[C@@H]2CO)[C@H](O)[C@@H](O)[C@H]1O [Lactose] (50 µM) | 0.993 | 1.02 | 1.05 | 1.07 | 1.01 (inactive) | 0.96 (inactive) | 0.989 (inactive) | 1.03 (inactive) | 1.01 (inactive) | 0.984 (inactive) | 1.02 (inactive) | 0.976 (inactive) |
| Oc1ncnc2[nH]ncc12 [Allopurinol] (20 µM) | 1.03 | 0.942 | 0.974 | 1.02 | 1.03 (inactive) | 1.04 (inactive) | 1.01 (inactive) | 1.09 (inactive) | 1 (inactive) | 1.01 (inactive) | 1.01 (inactive) | 1.02 (inactive) |
| CC(N)C12CC3CC(CC(C3)C1)C2 (stereo unspecified) [Rimantadine hydrochloride] (20 µM) | 0.858 | 0.975 | 0.955 | 0.786 | 1.01 (inactive) | 0.984 (inactive) | 1 (inactive) | 0.947 (inactive) | 1.01 (inactive) | 1.01 (inactive) | 0.994 (inactive) | 0.987 (inactive) |
| CCCCOc1cc(C(=O)NCCN(CC)CC)c2ccccc2n1 [Dibucaine] (20 µM) | 1.14 | 1.01 | 1.06 | 1.02 | 0.93 (inactive) | 1.02 (inactive) | 1 (inactive) | 0.927 (inactive) | 0.955 (inactive) | 0.961 (inactive) | 1.03 (inactive) | 1.03 (inactive) |
| N=c1ccn2c(n1)O[C@H]1[C@H](O)[C@@H](CO)O[C@H]12 [Ancitabine hydrochloride] (20 µM) | 1.2 | 1.01 | 0.999 | 0.855 | 1.06 (inactive) | 0.98 (inactive) | 0.744 (active) | 1.02 (inactive) | 0.991 (inactive) | 1 (inactive) | 0.992 (inactive) | 0.794 (inactive) |
| O=C(CO)[C@@H](O)[C@H](O)[C@@H](CO)O[C@H]1O[C@H](CO)[C@@H](O)[C@H](O)[C@H]1O [Leucrose] (50 µM) | 0.936 | 0.999 | 1.01 | 0.99 | 1.02 (inactive) | 1.03 (inactive) | 0.993 (inactive) | 1.05 (inactive) | 1 (inactive) | 1.02 (inactive) | 0.992 (inactive) | 0.968 (inactive) |
| C=CCc1ccccc1OCC(O)CNC(C)C (stereo unspecified) [Alprenolol hydrochloride] (20 µM) | 0.992 | 0.97 | 0.955 | 0.856 | 1.05 (inactive) | 1.07 (inactive) | 1.08 (inactive) | 0.934 (inactive) | 0.985 (inactive) | 1.01 (inactive) | 0.998 (inactive) | 0.998 (inactive) |
| Cc1ccc(C(=O)c2cc(O)c(O)c([N+](=O)[O-])c2)cc1 [Tolcapone] (20 µM) | 1.11 | 0.961 | 0.997 | 1.19 | 1.01 (inactive) | 0.908 (inactive) | 0.983 (inactive) | 1.33 (inactive) | 0.998 (inactive) | 0.981 (inactive) | 1 (inactive) | 0.971 (inactive) |
| [S] (20 µM) | 1.07 | 0.919 | 0.964 | 0.976 | 0.924 (inactive) | 0.999 (inactive) | 1.01 (inactive) | 1.02 (inactive) | 0.962 (inactive) | 0.951 (inactive) | 1 (inactive) | 1.02 (inactive) |
| O=[N+]([O-])c1ccc2c(c1)Cc1ccccc1-2 [2-Nitrofluorene] (20 µM) | 0.873 | 0.978 | 0.973 | 0.994 | 0.997 (inactive) | 1 (inactive) | 1.04 (inactive) | 0.97 (inactive) | 1 (inactive) | 1.04 (inactive) | 0.995 (inactive) | 1.02 (inactive) |
| Cc1ccc(Nc2c(F)cccc2Cl)c(CC(=O)O)c1 [Lumiracoxib] (20 µM) | 0.867 | 0.984 | 1.1 | 1.08 | 0.88 (inactive) | 0.956 (inactive) | 0.971 (inactive) | 1.02 (inactive) | 1.02 (inactive) | 1.02 (inactive) | 1.03 (inactive) | 0.994 (inactive) |
| CC(C(=O)O)c1cccc(Oc2ccccc2)c1 (stereo unspecified) [Fenoprofen calcium salt dihydrate] (20 µM) | 0.882 | 0.997 | 1.04 | 1.21 | 0.981 (inactive) | 0.945 (inactive) | 0.951 (inactive) | 0.976 (inactive) | 0.983 (inactive) | 1.03 (inactive) | 1 (inactive) | 0.937 (inactive) |
| CC(=O)Oc1cc2c(s1)CCN(C(C(=O)C1CC1)c1ccccc1F)C2 (stereo unspecified) [Prasugrel] (20 µM) | 1.1 | 1.02 | 1 | 0.989 | 1 (inactive) | 0.957 (inactive) | 0.985 (inactive) | 0.983 (inactive) | 1.01 (inactive) | 1.03 (inactive) | 0.994 (inactive) | 0.965 (inactive) |
| OCC(O)CN1CCN(c2ccccc2)CC1 (stereo unspecified) [Dropropizine] (20 µM) | 0.934 | 1.02 | 1.02 | 1.1 | 1.08 (inactive) | 1.04 (inactive) | 1.05 (inactive) | 0.998 (inactive) | 1 (inactive) | 1.04 (inactive) | 0.992 (inactive) | 1.05 (inactive) |
| Cn1nnc2c(C(N)=O)ncn2c1=O [Temozolomide] (20 µM) | 1.09 | 0.982 | 0.992 | 1.23 | 0.956 (inactive) | 0.977 (inactive) | 1.02 (inactive) | 1 (inactive) | 0.989 (inactive) | 1.02 (inactive) | 0.998 (inactive) | 1.01 (inactive) |
| CC(=O)CC(c1ccccc1)c1c(O)c2ccccc2oc1=O (stereo unspecified) (20 µM) | 1.05 | 0.981 | 1 | 1.15 | 1.01 (inactive) | 0.979 (inactive) | 0.984 (inactive) | 1.01 (inactive) | 1 (inactive) | 0.995 (inactive) | 0.99 (inactive) | 0.99 (inactive) |
| CN1[C@@H]2CC[C@H]1C[C@@H](OC(=O)c1c[nH]c3ccccc13)C2 [Tropisetron hydrochloride] (20 µM) | 1.14 | 1 | 1.14 | 1.08 | 0.94 (inactive) | 1.01 (inactive) | 1.02 (inactive) | 0.982 (inactive) | 0.952 (inactive) | 0.994 (inactive) | 1.01 (inactive) | 0.957 (inactive) |
| Clc1ccc(CO/N=C(\Cn2ccnc2)c2ccc(Cl)cc2Cl)c(Cl)c1 [Oxiconazole nitrate] (20 µM) | 0.912 | 0.995 | 0.981 | 0.321 | 1.02 (inactive) | 0.91 (inactive) | 0.351 (active) | 1.04 (inactive) | 1.05 (inactive) | 1.03 (inactive) | 1.07 (inactive) | 0.629 (inactive) |
| C=C1c2c(Cl)ccc(O)c2C(O)=C2C(=O)[C@]3(O)C(O)=C(C(N)=O)C(=O)[C@@H](N(C)C)[C@@H]3[C@@H](O)[C@H]12.O=C(O)c1cc(S(=O)(=O)O)ccc1O [Meclocycline sulfosalicylate] (20 µM) | 0.0138 | 0.000715 | 0.0719 | 0.113 | 0.0573 (active) | 0.0133 (active) | 0.0772 (active) | 0.14 (active) | 0.444 (active) | 0.447 (active) | 0.514 (active) | 0.11 (active) |
| Clc1ccc(C(Cn2ccnc2)OCc2csc3c(Cl)cccc23)c(Cl)c1 (stereo unspecified) [Sertaconazole nitrate] (20 µM) | 0.896 | 1.1 | 0.993 | 0.501 | 0.978 (inactive) | 1.12 (inactive) | 0.435 (active) | 1.08 (inactive) | 0.954 (inactive) | 0.973 (inactive) | 1.03 (inactive) | 0.591 (inactive) |
| CC(=O)Oc1c(C)cccc1C(=O)O [Cresopirine] (20 µM) | 1.04 | 0.974 | 1.03 | 0.935 | 0.972 (inactive) | 1.06 (inactive) | 0.962 (inactive) | 0.977 (inactive) | 1.02 (inactive) | 0.998 (inactive) | 1.01 (inactive) | 0.945 (inactive) |
| CC(C)(C(=O)c1cccnc1)c1cccnc1 [Metyrapone] (20 µM) | 1.01 | 1.01 | 1.01 | 1 | 1.03 (inactive) | 1 (inactive) | 1 (inactive) | 0.985 (inactive) | 1.02 (inactive) | 1.01 (inactive) | 1 (inactive) | 1.01 (inactive) |
| C[C@]1(Cn2ccnn2)[C@H](C(=O)O)N2C(=O)C[C@H]2S1(=O)=O [Tazobactam] (20 µM) | 0.105 | 1 | 0.973 | 1.05 | 0.904 (inactive) | 0.703 (active) | 1.05 (inactive) | 1.05 (inactive) | 1.04 (inactive) | 0.989 (inactive) | 1.03 (inactive) | 1.1 (inactive) |
